# Source: PubChem BioAssay
# A selection: hits, their analogues and other compounds. The true share with any hit is near 0.78%.
# BLM inh = qHTS Assay for Inhibitors of Bloom's syndrome helicase (BLM). recombinant BLM DNA unwinding, fluorescence dequenching. hit rate 0.2% among 350,000. Potency, µM (top dose mostly 56.1 µM), inactives show at the highest dose activity change, negative = inhibition, usual class: inhibitors. RecQ-like DNA helicase BLM (Homo sapiens), P54132;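 further: plate controls were vehicle for no effect and no enzyme for full effect; nearly all actives have a fitted effect of over 35% in size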
# APE1 inh = qHTS Assay for Inhibitors of the Human Apurinic/apyrimidinic Endonuclease 1 (APE1) | DNA repair nuclease/redox regulator APEX1 (Homo sapiens), P27695 | recombinant APE1, TAMRA/BHQ-2 abasic DNA cleavage fluorescence | Potency, µM (top dose mostly 65.8 µM), for the others: at the highest dose activity change, negative = inhibition, hits mostly inhibitors | hit rate 0.35% among 350,000 | AID 2517, 2012;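 further: plate controls were vehicle for no effect and reference inhibitor for full effect; nearly all actives have a fitted effect of over 55% in size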
#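 Quantitative HTS: incision of a TAMRA/BHQ-2 double-stranded substrate bearing a tetrahydrofuran abasic site by 0.75 nM APE1 raises fluorescence. Substrate 50 nM final, added after 15 min compound preincubation at room temperature; progress as third-minus-first kinetic read difference.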
# RECQ1 inh = qHTS Assay for Inhibitors of RecQ-Like Dna Helicase 1 (RECQ1). RECQ1 DNA unwinding, red fluorescence kinetic read. Potency, µM (highest dose often 57.3 µM), for inactives: top-dose activity, negative = inhibition, most hits filed as inhibitors. hit rate 0.54% among 240,000. AID 2549, 2010;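 further: plate controls were vehicle for no effect and no enzyme for full effect; nearly all actives have a fitted effect of over 30% in size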
#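 50 nM RECQ1T1 preincubated 15 min with compound in Tris pH 8.0 buffer with MgCl2, DTT, Tween-20 and 2.5 ug/ml poly(dI-dC); started with 200 nM TAMRA/BHQ-2 forked duplex and 2 mM ATP. Unwinding read as fluorescence (525/598 nm), two reads 2 h apart.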
# L3MBTL1 block = qHTS Assay for the Inhibitors of L3MBTL1. AlphaScreen L3MBTL1–H3K9me1 peptide binding. AID 485360, 2010. hit rate 0.66% among 230,000. Potency, µM (titrated, usually from 57.1 µM), for the others: at the highest dose activity, negative = inhibition, actives largely listed as inhibitors; further: nearly all actives have a fitted effect of over 60% in size
#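 L3MBTL1 50 nM + b-AHA-H3(1-15)K9me1 75 nM, 30 min RT; compound added, 30 min RT; streptavidin donor/Ni-chelate acceptor beads 10 ug/mL each final, 30 min RT dark; AlphaScreen read.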
# The depositor's hits bear a star; i = inactive; u = inconclusive; x = no result given; ! = not confirmed by another sample; [ ] = remark or other dose. The call rests on the fitted dose curve; in most records, active means well fitted curve in the direction sought with a large enough effect; inconclusive means small, poorly fitted or top-dose-only effect, or another doubt; inactive means no such curve, though single readings can be large; an effect the other way counts as inactive or inconclusive. Unless noted, on the % scale 0 is the no-effect control and ±100 the full control effect; potency means the concentration at half of the fitted maximal effect.
SMILES,BLM inh,APE1 inh,RECQ1 inh,L3MBTL1 block
c1ccc(SCCSc2ccccc2)cc1,x,0%,-5%,x
CN(C)c1ccc(-c2ccc(C3C4C=CCCC4(C)C(=O)N3Cc3ccccc3)c(F)c2)cc1 (configuration not stated),-15%,-5%,-19%,x
COc1ccc(C2=Nn3c(nnc3-c3ccccc3C)SC2)cc1,-3%,-3%,-1%,x
COc1ccccc1CNC(=O)CSc1ccsc1[N+](=O)[O-],-20%,-8%,-15%,x
Cc1ccc(C)c(S(=O)(=O)c2nnn3c2nc(NCc2ccc4c(c2)OCO4)c2sccc23)c1,-7%,x,x,x
NS(=O)(=O)c1cc(C(=O)NC2CCSc3ccccc32)ccc1Cl (configuration not stated),8.9µM*,0.12µM*,x,x
CN(C)CCCNc1c2ccccc2nc2ccccc12,169%,9.5µM*,x,x
O=C(CCS(=O)(=O)c1ccc(Br)cc1)NCc1ccco1,-10%,-31%,x,x
Cc1ccc(C(=O)Oc2ccc(C(=O)COC(=O)C3CC(=O)N(Cc4ccco4)C3)cc2)cc1 (configuration not stated),-28%,32µM*,-29%,u
C=CCNC(=S)Nc1ccc2nsnc2c1,-6%,-3%,3%,-4%
O=[N+]([O-])c1ccc(O)c(C=Nc2ccc3c(c2)OCO3)c1,-9%,15%,21%,5%
O=C(CSc1nc2sc3c(c2c(=O)n1-c1ccccc1)CCCC3)N/N=C/c1ccccc1C(=O)O,u,11µM*,x,x
C[C@@H]1NC(=O)C/C=C\[C@@H](C)[C@@H]2C=C[C@H](O)[C@@H](COC(=O)[C@H](C)NC(=O)C/C=C\[C@@H](C)[C@@H]3C=C[C@H](O)[C@@H](COC1=O)O3)O2,0%[12.4 µM],9%[12.4 µM],-3%[11.5 µM],x
O=C(O)C(O)c1ccco1 (configuration not stated),u,2%,-11%,5µM*
O/C=c1\ccc2cccc3nc(C(F)(F)F)nc1c23,14µM*,-27%,x,x
c1ccc2c(c1)ccc1ccccc12,x,26%,12%,5%
C/C(=N\NC(=O)c1cccc(N/N=C(\C)c2cc(O)ccc2O)c1)c1cc(O)ccc1O,-15%,-6%,27%,28µM*
O=C1CNC(=O)/C(=C/c2ccco2)N1,2%,u,-3%,35µM*
CC1CCCN(C(=S)SCC(=O)O)C1 (configuration not stated),0%,-2%,-6%,8%
O=C(O)CC12CC3CC(C1)CC(n1ncc(NCc4ccc5c(c4)OCO5)c(Cl)c1=O)(C3)C2,-3%,-9%,40µM*,x
OCc1cn(Cc2ccc(O)c3ncccc23)cn1,x,35%,x,7.1µM*
C[C@]12C=CC(=O)C=C1[C@@H](F)C[C@@H]1[C@@H]2[C@@H](O)C[C@@]2(C)[C@H]1CC[C@]2(O)C(=O)CO,x,2%,x,x
COc1c(O)cc(O)cc1O,-10%,16µM*,4%,x
CN(C)CCCNC(=O)c1ccc(-c2cc(O)c3ncccc3c2)cc1,x,-27%,x,20µM*
CCOC(=O)CSc1nc(-c2ccc(C)cc2C)cc(-c2ccccc2)c1C#N,-6%,x,x,x
SMILES,BLM inh,APE1 inh,RECQ1 inh,L3MBTL1 block
Cc1oc(-c2ccc(Cl)cc2)cc1-c1nn2c(-c3ccco3)nnc2s1,-22%,u,32µM*,-12%
COc1ccc(C(=O)c2ccc(OC)c(N)c2)cc1N,-6%,6%,-8%,u
O=C(CCc1ccc(S(=O)(=O)N2CCOCC2)cc1)N/N=C/c1ccc(O)c(O)c1O,-29%,u,-2%,14µM*
O=C(CNC(=O)c1ccc(Br)o1)NCc1cccc(Cl)c1,-4%,-4%,x,x
Cc1ccc(OCC(=O)N/N=C\c2ccc(-c3cccc(C(=O)O)c3)o2)c(C)c1,-6%,15%,-2%,5.6µM*
CC(=O)NC(c1ccc(C)cc1)c1cc([N+](=O)[O-])c2cccnc2c1O (configuration not stated),-10%,-2%,i,5µM*
O=C(O)Cc1c(Cl)ccc(Cl)c1Cl,-8%,-4%,6%,x
NCCc1cnc(-c2cccc(C(F)(F)F)c2)[nH]1,-4%,-5%,-13%,x
COc1ccc(N2Cc3cccc(C(=O)Nc4cc(C)cc(C)c4)c3C2=O)cc1,-16%,x,x,x
CCCCOC(=O)CSC1=C(C#N)C(c2ccccc2OCC)C(C#N)C(=O)N1 (configuration not stated),-2%,-6%,-21%,-5%
N#Cc1ccccc1S(=O)(=O)N1CCN(C(=O)c2cc3c(s2)CCC3)CC1,x,5.3µM*,x,u
Clc1ccc(Nc2nc(N3CCOCC3)nc(N3CCOCC3)n2)cc1Cl,0%,-21%,x,x
Cc1ccc(C)c(N2CCN(CCCNC(=O)C3COc4ccccc4C3)CC2)c1 (configuration not stated),1%,x,x,x
CC[C@]12c3[nH]c4cc(-c5ccco5)ccc4c3CCN1C(=O)[C@@H](CC(=O)NCCC1=CCCCC1)C[C@@H]2C(=O)N1CCN(C(=O)c2ccco2)CC1,x,-14%,x,20µM*
CCC1Cc2cc(O)ccc2C2=C1c1ccc(O)cc1CC2CC (configuration not stated),-10%,-2%,1%,x
c1ccc2c(c1)CC/C2=N/Nc1nc2ccccc2[nH]1,-6%,-9%,35µM*,-22%
